# Target: ARIH1
# Assay: pooled miR-30 sensor sort-seq; sequence = guide strand
# Details: shRNA
# Further: reference of the scale not given here.
row,Sequence,sensor-assay potency score (higher = more potent)
1,TTACAGTAGAACAGGTACCTCT,-0.0917
2,TATCCTGCAGAGAATCTTGGGA,0.446
3,TTAGGGTAGTTCAAGTAGCAGA,-0.412
4,TACTTTCTGCTTTATATCCTGC,0.014
5,TTGGACTTTAACAACATGGTGG,0.0155
6,TTAACCACTTACATTTAACAGG,-0.703
7,TTTAACAGTCGATTGCACTCTA,0.745
8,TTTAATTGCATGAGCACTCTAG,-0.104

# Target: ARL3
# Assay: as above
# Details: shRNA
row,Sequence,sensor-assay potency score (higher = more potent)
1,AACCTTGTGATTGTACACTTTT,-0.441
2,TACATATATAAGAATATCGGTA,-0.522
3,AATTCTTCCAGTATGGTCTGAT,0.17
4,TTGTGATTGTACACTTTTGATG,-1.36
5,TTGATGTTGAAACCCTGTGTAG,-0.924
6,TTGTACACTTTTGATGTTGAAA,-1.03
7,TAATTCTTCCAGTATGGTCTGA,0.485
8,TTTTGATGTTGAAACCCTGTGT,0.456
9,TTTTTCTGTCTGCACTGTCGAT,-0.887
10,TTTTCAAAATAATTCTTCCAGT,-0.927
11,TTTGATGTTGAAACCCTGTGTA,0.537
12,TTCAGATGCAAGCTGCTTCAGA,-0.224
13,TTCAGAAGAGTGGTCTTGCCAG,-0.492
14,TCTGGTGCACTTTTCAACTTGC,0.321
15,TGATTGTACACTTTTGATGTTG,-0.736
16,TTAGTTTTTCTTCCTCCAGTAA,-0.387
17,AATCTTTTTCTGTCTGCACTGT,-0.19
18,TTCAGTTTAAAACCTTGTGATT,-1.5
19,ATACATTCAGTTTAAAACCTTG,-0.514
20,TTACATATATAAGAATATCGGT,-0.321
21,TTGACATTTTTGCAGACCCAGT,-1.64
22,TTTTCTGTCTGCACTGTCGATT,-0.243
23,TAAGAATATCGGTATTTTCAAA,-1.26

# Target: ARL4D
# Assay: as above
# Details: shRNA
row,Sequence,sensor-assay potency score (higher = more potent)
1,TCCACCACAAACACTAGACCGT,-0.55
2,TTCGGTGCAACTCCACCTTGGC,0.0163
3,TTCCTCTTGAGGATCATCTCAT,0.0255
4,TTTGGTGGGGACACTCTGGACA,-0.71
5,ACACTCTGGACAAACTCCTTGA,-0.682
6,AGACCGTCCACAGCGCTGCAGC,-1.79
7,TAGACCGTCTGTCCGGCGGGTA,-1.34
8,TGATTCGGTGCAACTCCACCTT,0.0703
9,TCGGTGTTGAAGCCTTTGGTGG,-1.59
